For some of these results: Results with a measured potency or affinity are listed apart.
How the values were obtained:
Design in all cases: scale not given: direction of the effect not stated beside the values
[1] = target: Protein translocase subunit SecA (Escherichia coli (strain K12)) (UniProt P10408); experiment: Assay to Identify E. coli SecA ATPase Inhibitors; type: functional; settings: 30 µM
[2] = target: T1, Ubiquitin-activating enzyme e1, putative (Leishmania donovani (strain BPK282A1)) (UniProt E9BSI1); experiment: Leishmania donovani Ubiquitin Activating Enzyme (LdE1); type: functional; settings: 30 µM
T1 sequence (whole entry): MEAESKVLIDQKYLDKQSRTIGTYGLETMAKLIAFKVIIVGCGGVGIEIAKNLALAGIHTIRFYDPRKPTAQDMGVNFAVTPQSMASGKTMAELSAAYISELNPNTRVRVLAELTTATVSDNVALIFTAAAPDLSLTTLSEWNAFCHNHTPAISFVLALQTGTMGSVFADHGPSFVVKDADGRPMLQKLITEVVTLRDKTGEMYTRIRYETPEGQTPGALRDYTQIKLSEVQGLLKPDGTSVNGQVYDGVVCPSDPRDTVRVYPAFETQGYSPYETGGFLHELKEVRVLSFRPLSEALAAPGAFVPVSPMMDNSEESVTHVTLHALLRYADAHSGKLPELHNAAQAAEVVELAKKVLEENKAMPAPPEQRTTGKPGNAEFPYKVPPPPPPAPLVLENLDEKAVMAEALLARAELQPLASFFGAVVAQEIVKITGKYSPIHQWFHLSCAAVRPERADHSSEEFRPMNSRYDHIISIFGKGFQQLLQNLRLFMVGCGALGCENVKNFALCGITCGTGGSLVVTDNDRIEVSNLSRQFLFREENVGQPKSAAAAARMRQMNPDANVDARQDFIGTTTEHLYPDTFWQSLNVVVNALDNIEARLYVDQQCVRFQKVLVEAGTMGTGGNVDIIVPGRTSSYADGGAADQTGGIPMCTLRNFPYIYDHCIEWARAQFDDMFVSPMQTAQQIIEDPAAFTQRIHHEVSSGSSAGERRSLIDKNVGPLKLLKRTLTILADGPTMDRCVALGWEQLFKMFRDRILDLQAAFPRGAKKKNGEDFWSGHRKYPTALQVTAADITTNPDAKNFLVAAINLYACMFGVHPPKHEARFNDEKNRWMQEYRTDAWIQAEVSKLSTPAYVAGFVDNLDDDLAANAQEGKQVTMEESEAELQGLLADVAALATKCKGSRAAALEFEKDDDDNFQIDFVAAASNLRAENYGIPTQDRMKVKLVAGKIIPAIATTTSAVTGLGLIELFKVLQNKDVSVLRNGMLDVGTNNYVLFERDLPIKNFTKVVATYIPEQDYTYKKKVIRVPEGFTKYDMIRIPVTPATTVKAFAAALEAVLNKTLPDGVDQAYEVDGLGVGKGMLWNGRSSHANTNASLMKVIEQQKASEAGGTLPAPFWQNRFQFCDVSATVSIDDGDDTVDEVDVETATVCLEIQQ

[3] = target: AMP-activated protein kinase, AMPK (Homo sapiens) (UniProt P54646+O43741+P54619+Q9UGJ0+Q9Y478+Q13131+Q9UGI9); experiment: AMP-dependent Kinase enzyme assay. An in vitro enzyme assay that detects ADP turnover that is directly proportional to AMPK activity. This uses naive AMPK that is activated during the assay with MK-8722; type: functional; settings: 30 µM
[4] = target: Sialic acid-binding Ig-like lectin 9 (Homo sapiens) (UniProt Q9Y336); experiment: Hs-Siglec9 ALPHAscreen SOP 20170721; settings: 10 µM
Chain of Sialic acid-binding Ig-like lectin 9 (Homo sapiens) (Q9Y336 whole entry): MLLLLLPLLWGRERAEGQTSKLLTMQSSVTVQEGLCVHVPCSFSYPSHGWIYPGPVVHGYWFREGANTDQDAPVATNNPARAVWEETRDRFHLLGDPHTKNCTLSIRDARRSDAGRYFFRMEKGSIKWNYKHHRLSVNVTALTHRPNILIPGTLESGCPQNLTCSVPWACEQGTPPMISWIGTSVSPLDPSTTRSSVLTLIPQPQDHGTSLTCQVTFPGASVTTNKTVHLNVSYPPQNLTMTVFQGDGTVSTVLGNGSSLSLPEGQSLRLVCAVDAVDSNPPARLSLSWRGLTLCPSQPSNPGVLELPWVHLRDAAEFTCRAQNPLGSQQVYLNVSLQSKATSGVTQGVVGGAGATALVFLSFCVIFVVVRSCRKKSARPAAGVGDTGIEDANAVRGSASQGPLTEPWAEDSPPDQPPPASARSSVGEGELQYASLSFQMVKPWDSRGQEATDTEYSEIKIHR

Trypanosoma cruzi = experiment: Trypanosoma cruzi phosphomannomutase and mannose-1-phosphate guanylyltransferase assay; type: functional; settings: 10 µM
[5] = target: T2, Arginase-2, mitochondrial (Homo sapiens) (UniProt P78540); experiment: in vitro enzyme assay to detect the production of urea directly proportional to the activity of Arginase II; type: functional; settings: 33.3 µM; note: in the data most compounds retested in dose-response had high values
T2 sequence (whole entry): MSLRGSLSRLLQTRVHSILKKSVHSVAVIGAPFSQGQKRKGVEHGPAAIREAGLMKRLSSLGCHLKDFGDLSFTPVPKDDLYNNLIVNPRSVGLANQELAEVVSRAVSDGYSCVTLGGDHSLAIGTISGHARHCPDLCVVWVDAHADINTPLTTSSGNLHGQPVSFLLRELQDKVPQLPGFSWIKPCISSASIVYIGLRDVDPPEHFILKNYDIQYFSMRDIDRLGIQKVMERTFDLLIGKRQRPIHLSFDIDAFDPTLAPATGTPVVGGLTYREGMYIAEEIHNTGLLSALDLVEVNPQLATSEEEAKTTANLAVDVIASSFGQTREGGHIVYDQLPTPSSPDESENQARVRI

[6] = target: T3, Proteasome subunit beta (Trypanosoma cruzi) (UniProt O96673); experiment: Trypanosoma cruzi proteasome chymotrypsin-like activity (TcProtChymo) assay.; note: in the data most compounds retested in dose-response had high values; type: functional; settings: 9.37 µM
T3 sequence (whole entry): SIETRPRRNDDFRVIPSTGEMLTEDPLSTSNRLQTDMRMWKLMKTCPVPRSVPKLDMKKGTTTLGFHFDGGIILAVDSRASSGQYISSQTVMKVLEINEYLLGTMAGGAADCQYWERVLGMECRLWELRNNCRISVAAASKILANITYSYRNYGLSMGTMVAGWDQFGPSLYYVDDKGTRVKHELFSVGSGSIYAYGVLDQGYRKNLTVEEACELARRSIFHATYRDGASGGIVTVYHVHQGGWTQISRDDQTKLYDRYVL

Homo sapiens = species on record: Homo sapiens; experiment: To identify inhibition of the IFN signalling (Jak-Stat) pathway via expression of an eGFP reporter gene under the control of an IFN-stimulated response element (ISRE) containing MxA promoter.; type: functional; settings: 30 µM
[7] = target: T4, Tyrosyl-tRNA synthetase, putative (Trypanosoma cruzi (strain CL Brener)) (UniProt Q4DSP6); experiment: Trypanosoma cruzi tyrosyl tRNA synthetase (TcYRS) _High Tyrosine SOP; type: functional; settings: 30 µM; note: in the data most compounds retested in dose-response had high values
T4 sequence (whole entry): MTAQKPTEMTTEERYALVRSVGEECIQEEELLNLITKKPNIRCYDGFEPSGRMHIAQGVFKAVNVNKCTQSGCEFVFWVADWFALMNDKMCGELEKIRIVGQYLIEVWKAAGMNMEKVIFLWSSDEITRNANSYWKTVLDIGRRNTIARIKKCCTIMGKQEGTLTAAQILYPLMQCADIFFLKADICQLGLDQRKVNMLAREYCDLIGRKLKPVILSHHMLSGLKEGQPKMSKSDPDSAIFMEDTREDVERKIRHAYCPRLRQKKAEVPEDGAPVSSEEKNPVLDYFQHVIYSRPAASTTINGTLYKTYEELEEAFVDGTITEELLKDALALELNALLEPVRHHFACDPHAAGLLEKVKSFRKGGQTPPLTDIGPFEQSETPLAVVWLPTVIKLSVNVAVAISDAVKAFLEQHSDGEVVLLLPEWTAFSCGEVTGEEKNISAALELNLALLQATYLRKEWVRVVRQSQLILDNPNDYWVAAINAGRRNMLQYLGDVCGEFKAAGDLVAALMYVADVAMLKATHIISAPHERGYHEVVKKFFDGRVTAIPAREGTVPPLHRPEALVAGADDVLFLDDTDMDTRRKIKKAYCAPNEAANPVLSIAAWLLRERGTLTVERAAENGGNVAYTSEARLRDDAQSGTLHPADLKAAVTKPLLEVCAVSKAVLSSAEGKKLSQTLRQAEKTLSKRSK

[8] = target: T4, Tyrosyl-tRNA synthetase, putative (Trypanosoma cruzi (strain CL Brener)); experiment: Trypanosoma cruzi tyrosyl tRNA synthetase (TcYRS) SOP; type: functional; settings: 30 µM
[9] = target: Chromo domain-containing protein 1 (Saccharomyces cerevisiae (strain ATCC 204508 / S288c) (Baker's yeast)) (UniProt P32657); experiment: ScCHD-1 Enzyme Inhibition Assay; type: functional; settings: 30 µM; note: in the data most compounds retested in dose-response had high values
Chain of Chromo domain-containing protein 1 (Saccharomyces cerevisiae (strain ATCC 204508 / S288c) (Baker's yeast)) (P32657 whole entry, the tested form may be a part): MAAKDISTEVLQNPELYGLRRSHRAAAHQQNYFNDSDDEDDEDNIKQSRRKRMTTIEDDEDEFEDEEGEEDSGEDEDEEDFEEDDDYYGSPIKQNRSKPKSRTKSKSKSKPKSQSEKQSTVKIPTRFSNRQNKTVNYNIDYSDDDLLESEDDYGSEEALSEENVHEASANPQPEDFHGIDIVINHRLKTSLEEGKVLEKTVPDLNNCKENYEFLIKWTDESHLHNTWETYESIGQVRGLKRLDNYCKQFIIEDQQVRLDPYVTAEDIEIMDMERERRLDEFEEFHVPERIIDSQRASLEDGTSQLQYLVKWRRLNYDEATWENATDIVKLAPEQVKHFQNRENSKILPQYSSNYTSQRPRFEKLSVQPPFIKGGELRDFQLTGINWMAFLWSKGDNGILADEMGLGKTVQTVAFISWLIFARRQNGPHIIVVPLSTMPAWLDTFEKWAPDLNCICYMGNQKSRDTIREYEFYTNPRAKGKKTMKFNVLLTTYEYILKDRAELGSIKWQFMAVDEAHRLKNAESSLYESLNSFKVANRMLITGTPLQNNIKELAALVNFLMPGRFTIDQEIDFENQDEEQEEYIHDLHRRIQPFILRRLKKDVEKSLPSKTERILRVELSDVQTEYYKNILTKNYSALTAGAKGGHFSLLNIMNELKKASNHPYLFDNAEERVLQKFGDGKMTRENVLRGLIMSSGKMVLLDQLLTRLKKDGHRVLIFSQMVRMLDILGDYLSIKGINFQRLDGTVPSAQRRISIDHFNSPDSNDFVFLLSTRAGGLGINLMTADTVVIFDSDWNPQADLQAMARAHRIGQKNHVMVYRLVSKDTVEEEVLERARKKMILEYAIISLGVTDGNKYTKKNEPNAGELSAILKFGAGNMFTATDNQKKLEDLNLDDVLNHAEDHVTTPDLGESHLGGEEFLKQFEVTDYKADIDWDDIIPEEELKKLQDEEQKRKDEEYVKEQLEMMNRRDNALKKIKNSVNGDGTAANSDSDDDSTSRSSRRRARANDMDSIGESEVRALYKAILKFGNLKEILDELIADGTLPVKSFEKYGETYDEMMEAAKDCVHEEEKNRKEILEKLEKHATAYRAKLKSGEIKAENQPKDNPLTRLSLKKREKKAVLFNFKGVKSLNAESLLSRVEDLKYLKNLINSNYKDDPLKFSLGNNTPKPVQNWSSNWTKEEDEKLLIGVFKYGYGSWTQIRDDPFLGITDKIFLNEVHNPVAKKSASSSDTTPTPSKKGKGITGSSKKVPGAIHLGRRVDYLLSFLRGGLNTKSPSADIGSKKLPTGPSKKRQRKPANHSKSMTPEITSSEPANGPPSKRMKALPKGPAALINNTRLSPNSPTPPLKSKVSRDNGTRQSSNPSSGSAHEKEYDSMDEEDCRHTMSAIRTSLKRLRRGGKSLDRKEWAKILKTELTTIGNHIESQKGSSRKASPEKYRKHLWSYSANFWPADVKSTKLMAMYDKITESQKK

Chain of Protein translocase subunit SecA (Escherichia coli (strain K12)) (P10408 whole entry): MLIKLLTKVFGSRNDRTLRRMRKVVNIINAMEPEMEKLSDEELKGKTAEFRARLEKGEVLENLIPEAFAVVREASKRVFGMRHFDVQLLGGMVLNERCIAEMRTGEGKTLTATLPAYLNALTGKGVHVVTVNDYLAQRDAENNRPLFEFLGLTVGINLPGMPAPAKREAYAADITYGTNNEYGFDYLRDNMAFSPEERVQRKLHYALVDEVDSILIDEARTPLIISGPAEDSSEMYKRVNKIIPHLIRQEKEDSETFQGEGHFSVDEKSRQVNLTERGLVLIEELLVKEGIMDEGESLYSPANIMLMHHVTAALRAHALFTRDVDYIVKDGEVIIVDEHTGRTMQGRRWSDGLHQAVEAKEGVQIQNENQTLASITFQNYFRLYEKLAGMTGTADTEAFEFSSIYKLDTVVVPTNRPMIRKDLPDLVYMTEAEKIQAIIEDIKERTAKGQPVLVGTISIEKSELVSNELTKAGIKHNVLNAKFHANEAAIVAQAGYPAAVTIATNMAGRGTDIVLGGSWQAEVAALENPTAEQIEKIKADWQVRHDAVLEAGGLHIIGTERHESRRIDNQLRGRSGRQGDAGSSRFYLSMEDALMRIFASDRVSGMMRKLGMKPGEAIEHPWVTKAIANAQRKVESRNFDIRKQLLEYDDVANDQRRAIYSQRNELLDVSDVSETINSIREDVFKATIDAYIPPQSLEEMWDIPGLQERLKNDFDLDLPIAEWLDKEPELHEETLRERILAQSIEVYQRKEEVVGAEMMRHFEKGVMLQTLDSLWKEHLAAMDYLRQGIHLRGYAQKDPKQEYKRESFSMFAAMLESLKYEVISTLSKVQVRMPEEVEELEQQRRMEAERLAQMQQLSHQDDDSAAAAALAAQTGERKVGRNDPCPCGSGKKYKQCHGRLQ

| SMILES | Percent Effect [1] [%] | Percent Effect [2] [%] | Percent Effect [3] [%] | Percent Effect [4] [%] | Percent Effect (Trypanosoma cruzi) [%] | Percent Effect [5] [%] | Percent Effect [6] [%] | Percent Effect (Homo sapiens) [%] | Percent Effect [7] [%] | Percent Effect [8] [%] | Percent Effect [9] [%] |
| --- | --- | --- | --- | --- | --- | --- | --- | --- | --- | --- | --- |
| Cc1occc1C(=O)N1CCC2(CCCN(CC3CCC3)C2=O)C1 (stereo unspecified) | 0.601 | 1.39 | -1.7 | 8.02 | 2.62 | 11 | 13.3 | 13.6 | 6.32 | 10.3 | -2.8 |
| CCn1cc2c(n1)CN(CC1CC1)CC2COCC1CC1 (stereo unspecified) | -2.46 | 10.7 | 4.51 | -3.73 | -1.77 | -5.36 | 9.25 | -20.4 | 5.32 | 8.97 | -4.66 |
| O=C(N1CCOCC1)[C@@]12CCO[C@@H]1CCN(CCN1CCCCC1)C2 | -0.594 | 14.7 | -0.279 | -2.46 | 1.18 | -4.05 | 20.9 | -2.62 | -6.35 | 15.4 | -11.6 |
| O=C(c1cccc(F)c1)N1CCN2C[C@H](OCc3cccnc3)C[C@H]2C1 | -4.82 | 10.7 | 5.61 | 1.34 | -3.15 | 6.29 | 10.7 | 8.83 | 3.19 | 14.1 | -3.02 |
| Cc1ccccc1CNC(=O)Cc1c(C)nc2cc(=O)[nH]n2c1C | -2.72 | 13.2 | -32.1 | 17.4 | 4.13 | -4.21 | 4.18 | 2.25 | 9.31 | 17.1 | -11.1 |
| c1nc2n(n1)CC(NCc1nc(-c3ccsc3)no1)CC2 (stereo unspecified) | -3.43 | 0 | -5.33 | -3.06 | -1.02 | -0.554 | -5.92 | 4.74 | 2.97 | 6.1 | 7.25 |
| CCOc1ccc(Cl)cc1C1CCCN1 (stereo unspecified) | -3.13 | 10.5 | 4 | 1.21 | 3.21 | -11.8 | 13.5 | 2.15 | 0 | 7.79 | -2.96 |
| Cc1cc(F)c(S(=O)(=O)NCCCN2CCC(O)CC2)cc1F | 0.398 | 5.2 | 5.04 | -1.8 | -10.9 | -24.8 | 15.8 | 19.9 | -1.07 | 1.24 | -1.88 |
| CN(C)C(=O)CN1CCC2(CCN(Cc3nccs3)CC2)C1=O | -0.585 | 10.7 | 0.545 | -5.07 | -9.46 | -60.4 | 12.5 | 13.1 | -12.5 | 5 | -7.73 |
| CN(c1cccnn1)C1CCN(C(=O)c2ccc3c(c2)COC3)CC1 | -7.72 | -44.2 | 15.1 | 5.38 | 0.187 | 2.85 | 5.41 | 9.98 | 6.8 | 12.2 | -5.25 |
| Cc1occc1C(=O)N1CCOCC2(CCN(Cc3nccs3)C2)C1 (stereo unspecified) | -0.601 | 2.6 | 0.286 | 7.22 | -0.688 | 5.52 | 9.82 | -13.2 | -3.23 | -6.17 | 2.92 |

Source: ChEMBL document CHEMBL3988442, “University of Dundee, Small-Polar-MMV Screening Library” (2021)
